Laboratory results reported in the supplement of paper PMC7411054.

Experiments:
Settings in all cases: treatment time: 24 h
A549-ACTB-RAB5A [1] = assay: lowest phenotypically active concentration; higher = less potent
How it was run: (§1)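 After 24 h at 0.3, 1, 3 or 9 µM, with four wells per treatment, fifteen gene-edited A549, HepG2 and WPMY1 reporter lines carrying BFP, GFP and RFP/FusionRed were imaged live. Each well's live-cell features were expressed relative to solvent control wells. Deviation required ≥3 of 4 wells past the 95th percentile of control Euclidean distances, and reproducibility a median replicate Pearson correlation over the 95th percentile of non-replicates. Phenotypic activity rested on both.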

A549-CANX-COX4 [2] = assay: as above
How it was run: as §1

A549-GM130-SQSTM1 [3] = assay: as above
How it was run: as §1

A549-TP53BP1-CLTA [4] = assay: as above
How it was run: as §1

A549-TUBA1B-RELA [5] = assay: as above
How it was run: as §1

HepG2-TP53BP1-CLTA [6] = assay: as above
How it was run: as §1

A549-ACTB-RAB5A [7] = assay: phenotypically active (imaging signature differs from DMSO and reproducible) at any of 0.3-9 uM (binary (1 = active, 0 = inactive)); higher = active
How it was run: as §1

A549-CANX-COX4 [8] = assay: as above
How it was run: as §1

A549-GM130-SQSTM1 [9] = assay: as above
How it was run: as §1

A549-TP53BP1-CLTA [10] = assay: as above
How it was run: as §1

A549-TUBA1B-RELA [11] = assay: as above
How it was run: as §1

HepG2-ACTB-RAB5A = assay: as above
How it was run: as §1

HepG2-CANX-COX4 = assay: as above
How it was run: as §1

HepG2-GM130-SQSTM1 = assay: as above
How it was run: as §1

HepG2-TP53BP1-CLTA [12] = assay: as above
How it was run: as §1

HepG2-TUBA1B-RELA = assay: as above
How it was run: as §1

WPMY1-CANX-COX4 = assay: as above
How it was run: as §1

WPMY1-GM130-SQSTM1 = assay: as above
How it was run: as §1

WPMY1-TP53BP1-CLTA = assay: as above
How it was run: as §1

WPMY1-TUBA1B-RELA = assay: as above
How it was run: as §1

SMILES | lowest phenotypically active concentration (A549-ACTB-RAB5A [1]) | lowest phenotypically active concentration (A549-CANX-COX4 [2]) | lowest phenotypically active concentration (A549-GM130-SQSTM1 [3]) | lowest phenotypically active concentration (A549-TP53BP1-CLTA [4]) | lowest phenotypically active concentration (A549-TUBA1B-RELA [5]) | lowest phenotypically active concentration (HepG2-TP53BP1-CLTA [6]) | phenotypically active (A549-ACTB-RAB5A [7]) | phenotypically active (A549-CANX-COX4 [8]) | phenotypically active (A549-GM130-SQSTM1 [9]) | phenotypically active (A549-TP53BP1-CLTA [10]) | phenotypically active (A549-TUBA1B-RELA [11]) | phenotypically active (HepG2-ACTB-RAB5A) | phenotypically active (HepG2-CANX-COX4) | phenotypically active (HepG2-GM130-SQSTM1) | phenotypically active (HepG2-TP53BP1-CLTA [12]) | phenotypically active (HepG2-TUBA1B-RELA) | phenotypically active (WPMY1-CANX-COX4) | phenotypically active (WPMY1-GM130-SQSTM1) | phenotypically active (WPMY1-TP53BP1-CLTA) | phenotypically active (WPMY1-TUBA1B-RELA)
O=C(OC12CC3CC(CC(C3)C1)C2)c1ccc(NCc2cc(O)ccc2O)cc1 [Adaphostin] | 1 µM | 9 µM | 9 µM | 9 µM | 3 µM | 3 µM | 1 (active) | 1 (active) | 1 (active) | 1 (active) | 1 (active) | 1 (active) | 1 (active) | 1 (active) | 1 (active) | 1 (active) | 1 (active) | 1 (active) | 1 (active) | 1 (active)
COc1ccc(-c2ccc3ncc4c(c3c2)n(-c2ccc(N3CCNCC3)c(C(F)(F)F)c2)c(=O)n4C)cn1 | ≤ 0.3 µM | ≤ 0.3 µM | ≤ 0.3 µM | ≤ 0.3 µM | ≤ 0.3 µM | ≤ 0.3 µM | 1 (active) | 1 (active) | 1 (active) | 1 (active) | 1 (active) | 1 (active) | 1 (active) | 1 (active) | 1 (active) | 1 (active) | 1 (active) | 1 (active) | 1 (active) | 1 (active)
Cc1c(CN2CCN(C(=O)[C@H](C)O)CC2)sc2c(N3CCOCC3)nc(-c3cnc(N)nc3)nc12 | ≤ 0.3 µM | ≤ 0.3 µM | ≤ 0.3 µM | ≤ 0.3 µM | ≤ 0.3 µM | 1 µM | 1 (active) | 1 (active) | 1 (active) | 1 (active) | 1 (active) | 1 (active) | 1 (active) | 1 (active) | 1 (active) | 1 (active) | 1 (active) | 1 (active) | 1 (active) | 1 (active)
CC(C)n1c(/C=C/[C@@H](O)C[C@@H](O)CC(=O)O)c(-c2ccc(F)cc2)c2ccccc21.CC(C)n1c(/C=C/[C@H](O)C[C@H](O)CC(=O)O)c(-c2ccc(F)cc2)c2ccccc21 [Fluvastatin sodium] | ≤ 0.3 µM | 9 µM | 3 µM | 9 µM | 9 µM | 1 µM | 1 (active) | 1 (active) | 1 (active) | 1 (active) | 1 (active) | 1 (active) | 1 (active) | 1 (active) | 1 (active) | 1 (active) | 1 (active) | 1 (active) | 1 (active) | 1 (active)
CNC(=O)c1ccccc1Sc1ccc2c(/C=C/c3ccccn3)n[nH]c2c1 [Axitinib] | 1 µM | 9 µM | 1 µM | 3 µM | 1 µM | 3 µM | 1 (active) | 1 (active) | 1 (active) | 1 (active) | 1 (active) | 1 (active) | 1 (active) | 1 (active) | 1 (active) | 1 (active) | 1 (active) | 1 (active) | 1 (active) | 1 (active)
COc1ccc(S(=O)(=O)N(C(C)=O)c2ccccc2/C=C/c2cc[n+]([O-])cc2)cc1 | 1 µM | 3 µM | ≤ 0.3 µM | 3 µM | ≤ 0.3 µM | 3 µM | 1 (active) | 1 (active) | 1 (active) | 1 (active) | 1 (active) | 1 (active) | 1 (active) | 1 (active) | 1 (active) | 1 (active) | 1 (active) | 1 (active) | 1 (active) | 1 (active)
